For 40 compounds, growth results are on record in PubChem BioAssay (NCI).

SMILES strings stand for the structures. This is part of a sample that, as a whole, favours compounds with a hit. Of some 83,000 tested, about 20% had one in any assay.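 Step 1: grow cells in 96-well plates. Step 2: add test compound at a single concentration. Step 3: incubate 48 h. Step 4: record percent growth.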 Values without a mark were called inactive. Activity calls are given as the source filed them.

This test relates to HOP-92 NSCLC. Briefly: NCI-60 one-dose screen, 48 h (100 = growth as untreated, 0 = no growth, -100 = all killed). The conditions noted are these: 10 µM unless noted. How it is done:
Growth inhibition of the HOP-92 human Non-Small Cell Lung tumor cell line is measured as a screen for anti-cancer activity. Cells are grown in 96 well plates and exposed to the test compound for 48 hours. Compounds are tested at a single concentration, which is 10^-5 M for most compounds. The reported endpoint is percent growth (GI% or GIPRCNT), where numbers from 0 - 100% represent growth inhibition, and numbers from -100% - 0 represent cell death. For example, a value of 40 represents 60% growth inhibition. A value of 0 means no net growth occurred over the course of the experiment. A value of -40 indicates 40% of cells at the beginning of the experiment died by the end of the experiment. A value of -100 means all cells are dead at the end of the experiment.
NCI-60 Human Tumor Cell Lines Screen was performed using the standard one-dose NCI protocol, which is described in more detail at https://dtp.cancer.gov/discovery_development/nci-60/default.htm.
Compounds with GIPRCNT values below 10 were considered active. Activity score was based on GIPRCNT using the following formula: […]
Score is 0 for GIPRCNT values of 100 or above, 50 for GIPRCNT values of 0, and 100 for GIPRCNT values of -100.
Regarding `CC(=O)OC[C@]12CCC(C)(C)C[C@H]1[C@@]1(O)[C@H](O)C[C@@H]3[C@@]4(C)CCCNC(C)(C)[C@@H]4CC[C@@]3(C)[C@]1(C)CC2`, the growth is 112%.
Consider `CCOC(=O)c1c(C)nc2c(c1N)CC(=O)N2Cc1cc(F)cc(Cl)c1`, for which the growth was 78.1%.
Consider `CCOC(=O)CSc1ncnc2c1c(-c1ccccc1)c(-c1ccccc1)n2-c1ccc(C)cc1`, for which the growth was 49.4%.
For the compound `Cc1nc2c(=O)[nH]c(SCC(=O)Nc3cccc(F)c3)nc2[nH]c1=O`, the growth is 99.9%.
On to `CS(=O)(=O)Nc1cc(-c2ccc3ncnc(Nc4c(Cl)ccc5c4OCO5)c3c2)cnc1Cl`, for which the growth was -10.5% (active).
In the case of `C/C(=C(/c1ccc(Cl)cc1)c1ccc(OCCN2CCCC2)cc1)c1ccc(Cl)cc1`, the growth is 69.5%.
To `NC(=O)c1c(NC(=O)c2ccccc2)sc2c1CCC(=O)C2` belongs -11.5% (active).
To `CO[C@H]1/C=C(/C)CCC[C@H](C)[C@H](O)[C@@H](C)C(=O)C(C)(C)[C@@H](O)CC(=O)O[C@@H]1/C(C)=C/c1csc(C)n1` belongs 66.6%.
With `O=C(Cn1c2c(c3ccccc31)CCCC2)Nc1ccc(-c2nc3ccccc3s2)cc1`, the growth is 89.6%.
With `O=C1N(Cc2ccccc2Cl)c2ccccc2C12NN=C(c1cccc(Cl)c1)S2` (stereo not given) the figure was -68.3% (active).
For `CC(C)(C)n1cc(-c2ccnc(NCCNS(=O)(=O)c3cccc4ccccc34)c2)c(-c2cccc(F)c2)n1`, the growth is -19.3% (active).
With `CN([O-])c1nc(N(C)[O-])nc(N2CCOCC2)n1.CN([O-])c1nc(N(C)[OH2+])nc(N2CCOCC2)n1.[Fe+3]` the figure was 61.7% [100 µM]; with `CC1=NN(c2nc(SCC(=O)Nc3nc4ccc(C)cc4s3)nc(-c3ccccc3)c2C#N)C(=O)C1`, 85%; with `COCCn1c(-c2csc(-c3cn(C)c4ccc(OC)cc34)n2)cc2cccnc21`, 67.5%.
As to `C=C1C(=O)O[C@H]2[C@H]1CC/C(COC(=O)NCc1ccc(Cn3c(=O)sn(CCI)c3=O)cc1)=C\CC[C@@]1(C)O[C@@H]21`, the growth was -19% (active).
To `COC(=O)c1c2c(c(C)[n+]([O-])c1C)C(=O)C=C(NCc1ccc(OC)cc1)C2=O` belongs -35.3% (active).
With `CN(C)CC(=O)Nc1ccc2ncnc(Nc3ccc(Oc4cccc(C(F)(F)F)c4)c(Cl)c3)c2c1` the figure was 37.9%; with `CCCCCCC1(C)NCCO1` (stereo not given), 102%.
With `Cc1ccc(Sc2nnc(/N=C3\C(=O)Nc4ccccc43)s2)cc1` the figure was 96.4%.
In the case of `COc1ccc(OC)c(C(=O)/C=C/c2cc3c(c(OC)c2OC)OCO3)c1`, the growth is 62.2%.
With `COc1ccc(C2c3sc4c(F)cccc4c3Oc3nc[nH]c(=O)c32)cc1` (stereo not given) the figure was 59.4%; with `CN[C@]12CC3(C=CC(=O)C=C3)O[C@@]1(Cc1ccc(OC)cc1)N(C)C(=O)N2`, 39.3%; with `COc1ccc(C(=O)C2C(c3ccc(OC)cc3)CN(C)C23C(=O)Nc2ccccc23)cc1` (stereo not given), 83%.
To `O=C(CSc1nc(-c2ccccc2)[nH]c1S(=O)(=O)c1ccccc1)NC1CC1` belongs 89.6%.
With `C=C1C(=O)O[C@H]2[C@H]1CC/C(COC(=O)NCc1cc[nH]c1)=C\CC[C@@]1(C)O[C@@H]21` the figure was 37.2%; with `CCOC(=O)C(=Cc1cccc(Cl)c1)C(=O)OCC`, 13.2%; with `CCN(CC)c1nc(SCc2ccccc2Cl)ncc1C`, 56%.
As for `Cc1ccc(S(=O)(=O)N2CCCC2CO)cc1` (stereo not given), the growth was 76.9%.
With `CCOC(=O)c1ccc2[nH]c(O)c(C(=Nc3ccc(N(C)C(=O)CN4CCN(C)CC4)cc3)c3ccccc3)c2c1` the figure was 30.3%.
With `CC(=O)Nc1nc2ccc(NS(=O)(=O)c3cccc4c(N(C)C)cccc34)cc2[nH]1` the figure was 72.2%; with `CC1(c2ccccc2O)NN=C(/N=C/c2cccc([N+](=O)[O-])c2)N1C(Cc1c[nH]c2ccccc12)C(=O)O` (stereo not given), 81.2%.
With `O=C1c2cccc(NCCN=Cc3cc(O)ccc3O)c2C(=O)c2c(NCCN=Cc3cc(O)ccc3O)cccc21` the figure was -25.5% (active); with `c1cnc2[nH]cc(-c3csc(-c4cn(CCCN5CCOCC5)c5ccccc45)n3)c2c1`, 12%.
`C=CCn1c(SCC(=O)Nc2ccc(C(=O)/C=C/c3cc4cc(OC)ccc4nc3Cl)cc2)nnc1-c1ccc(Br)cc1`: the growth was 70.1%.
With `Cc1ccc(Sc2oc(-c3ccc(C)cc3)nc2[P+](c2ccccc2)(c2ccccc2)c2ccccc2)cc1` the figure was -9.3% (active).
With `N#Cc1cccc(NC(=O)c2oc3ccccc3c2-c2cnn(-c3ccccc3)c2)c1`, the growth is -23.3% [50 µM] (active).
Take `COc1ccc(-c2ccc3cnc4sc(-c5ccc(OC)cc5)nc4c3n2)cc1`: the growth was 100%.
Turning to `C#CCn1cnc2c(Nc3cccc(NC(=O)C=C)c3)ncnc21`, the growth is 68.5%.
Take `COCCn1cc(-c2nc(-c3cc4cccnc4n3CCOC)cs2)c2cc(OC)ccc21`: the growth is 47.1%.
To `Cn1c(O)c(C=NCCN=Cc2c(O)n(C)c(=O)n(C)c2=O)c(=O)n(C)c1=O` belongs 86.2%.
